Source: PubChem
Sampled rows, rich in hits. Any-hit rate of the full collection: about 3.7%.
PfHsp90 set2: growth inhibition of PfHsp90-expressing yeast, primary screen, antimalarial PfHsp90 inhibitor project, S. cerevisiae, BacTiter-Glo luminescence, single point, set 2; BacTiter-Glo ATP, 48 h; yeast lacking PDR1 and PDR3 efflux regulators; inhibition, % at 9.4 µM; 310,000 tested, 0.32% active; AID 504621, 2011;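 active means every replicate shows inhibition above about 80%, whatever the replicate mean, limit read from the data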;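 further: 0% = DMSO neutral controls and 100% = 20 µM radicicol positive controls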
tim10-1 inh: growth inhibitors of tim10-1 mutant yeast, primary screen, luminescence, uHTS; inhibition, % at 20 µM; S. cerevisiae tim10-1 ts strain growth, BacTiter-Glo, 24 h; 330,000 tested, 2.2% active;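 active means inhibition of at least 40%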;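 further: mutant grown at 25 °C; 0% = DMSO wells with yeast and 100% = wells holding no yeast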
TIM10 inh: growth inhibitors of isogenic TIM10 control yeast, primary screen, counter-screen for tim10-1 yeast inhibitor project, luminescence, uHTS. AID 463195, 2010. S. cerevisiae TIM10 strain growth, BacTiter-Glo luminescence, 24 h. inhibition, % at 10 µM. 330,000 tested, 1.4% active;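 active means inhibition of 40% or more at the single tested concentration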;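 further: wild-type TIM10 isogenic control strain grown at permissive 25 °C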
V-ATPase pH: regulators of yeast V-ATPase proton pumping, primary screen, pHLuorin cytosolic pH fluorescence; S. cerevisiae; response, % at 10 µM; 350,000 tested, 0.37% active; AID 504577, 2011; in the data active means response mostly above about 7.3%, no sharp cut-off; inactive means mostly below about 5.4%; further: actives read high
tim23-1 inh: growth inhibitors of tim23-1 mutant yeast, primary screen, luminescence, uHTS; S. cerevisiae tim23-1 growth, BacTiter-Glo luminescence, 24 h; inhibition, % at 20 µM; 330,000 tested, 1.3% active; AID 463212, 2010;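 active means growth inhibition of the mutant yeast at or above 50%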;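 further: temperature-sensitive mutant grown at 25 °C; plate controls were DMSO-treated mutant yeast for no effect and medium wells lacking yeast for full effect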
tim10 confirm: growth inhibitors of wild-type TIM10 yeast, confirmation, counter-screen for tim10-1 synthetic lethality project, single concentration, luminescence, S. cerevisiae; shares compounds with TIM10 inh; S. cerevisiae tim10 strain growth, BacTiter-Glo luminescence, 24 h; inhibition, % at 10 µM; 4,600 tested, 63% active;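 active means inhibition of yeast growth at or above a set limit in either of two replicates at 10 µM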;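 further: this counterscreen used the strain with wild-type TIM10; 0% = yeast with DMSO and 100% = medium wells lacking yeast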
The depositor's hits bear a star; · = no result given.

SMILES	PfHsp90 set2	tim10-1 inh	TIM10 inh	V-ATPase pH	tim23-1 inh	tim10 confirm
COc1cc2c(C(=O)N3CCN(c4ccccc4C)CC3)c(C)oc2cc1Br	-13	37	52*	-2	21	35*
Cc1cc(C(=O)NCCc2ccccc2)c2cc(F)ccc2n1	-7	-3	-12	2	3	·
Cc1c(C(=O)Nc2nc3ccccc3[nH]2)oc2ccc(Br)cc12	-34	8	8	-2	13	·
O=C(N/N=C/c1c(O)ccc2ccccc12)c1cccnc1	-7	13	42*	-2	42	37*
CC1=CC(=O)C(C(C)C)=C/C1=N/OC(=O)c1cccc([N+](=O)[O-])c1	-7	37	43*	-2	47	32*
COc1ccc(N2C(=O)CSC2c2ccccc2[N+](=O)[O-])cc1 (stereo not given)	·	21	11	9	13	·
CCOC(=O)c1ccc(NC(=O)C2COc3ccccc3O2)cc1 (stereo not given)	5	22	-4	-2	38	·
C[C@@H]1CN([C@@H](C)CO)C(=O)CCCn2nncc2CO[C@@H]1CN(C)S(=O)(=O)c1cccc(C#N)c1	·	·	·	3	·	·
CC(=O)Nc1ccc(NC(=O)CCCCCn2nnc3ccccc3c2=O)cc1	-10	-8	-4	5	2	·
CCOC(=O)CC(NC(=O)CCS(=O)(=O)c1ccc2c(c1)n(C)c(=O)c(=O)n2C)c1ccc(C)cc1 (stereo not given)	36	-8	13	-1	-9	·
Cc1ccccc1NC(=S)Nc1ccc2[nH]c(=O)[nH]c2c1	12	0	12	2	-7	·
O=C(c1cc(-c2cccs2)on1)N1CCN(C(c2ccccc2)c2ccccc2)CC1	-9	30	50*	-1	31	31*
C=CCNC(=S)NS(=O)(=O)c1cccs1	11	10	10	2	-3	·
O=C1CC(c2ccc3c(c2)OCCO3)Oc2ccccc21 (stereo not given)	-10	29	15	0	20	·
OCCNc1nc(Nc2ccc(Br)cc2)nc2ccccc12	·	21	43*	·	13	22
COc1ccccc1N/C=C/c1onc(C)c1[N+](=O)[O-]	0	22	23	-3	12	·
C/C(=N\NC(=S)NC(C)C)c1cccc([N+](=O)[O-])c1	-27	34	42*	2	37	6
N/C(=N\OC(=O)c1ccc(Cl)cc1)c1ccccn1	·	37	62*	3	48	47*
COc1cc(/C=C(/C(=O)c2cccs2)c2nc3ccccc3[nH]2)ccc1O	16	38	43*	6	25	34*
Cc1ccc(S(=O)(=O)NCC(=O)OCC(=O)N2CCN(C(=O)c3ccco3)CC2)cc1C	9	9	10	-6	22	·
C/C(=N\Nc1ccc(Cl)cc1)c1ccccn1	4	32	52*	-1	40	34*
O=C1c2ccccc2C(=O)c2cc(NC(=O)C3CC3)ccc21	7	34	44*	4	38	16
Cc1nc(Nc2ccc3c(c2)OCCO3)c2oc3ccccc3c2n1	8	31	40*	-2	38	21
CSc1ccccc1C(=O)Nc1cccc(C)c1	·	20	44*	1	37	30
CN(C)N1C(N)=C(C#N)C(c2ccc(Br)cc2)C2=C1CC(C)(C)CC2=O (stereo not given)	-2	0	4	1	-2	·
SMILES	PfHsp90 set2	tim10-1 inh	TIM10 inh	V-ATPase pH	tim23-1 inh	tim10 confirm
CSc1ccc(C(=S)N2CCCC2)cc1	11	-2	59*	4	-8	3
C/C(=N\NC(=S)NCc1ccccc1)c1ccc2ccccc2c1	-41	39	54*	3	44	-12
N/C(=N\OC(=O)c1ccc2c(c1)OCO2)c1ccc(Cl)cc1	16	33	48*	-6	47	46*
COCCN(C(=O)COC(=O)CSc1ccccc1)c1c(N)n(Cc2ccccc2)c(=O)[nH]c1=O	10	5	0	-1	-7	·
C#CCOCCOCCOCCNc1nc(N2CCN(C(=O)Cn3cc(CCCN=C(N)N)nn3)CC2)nc(N2CCN(C(=O)[C@H](C)n3cc(CCCN=C(N)N)nn3)CC2)n1	14	-4	61*	4	-10	-8
Cc1ccc(C(=O)O/N=C/c2c(N3CCOCC3)n(C)c3ccccc23)cc1	-6	31	42*	-13	40	32*
CC1C(=O)N2CCCc3cc(NC(=O)CC(C)(C)C)cc1c32 (stereo not given)	8	5	-6	2	5	·
CCC(=O)NC(=S)Nc1cccc(Cl)c1N1CCCCC1	-16	37	47*	1	38	38*
C=CCNc1nc(N)c([N+](=O)[O-])c(Nc2ccccc2OC)n1	-19	34	41*	-3	31	69*
Cc1ccc2c(C(=O)CN3CCC(C(N)=O)CC3)c(C)[nH]c2c1	-22	9	3	0	2	·
COCCCNC(=S)N/N=C/c1ccc2ccccc2c1	-12	16	41*	0	35	37*
COc1ccc(OCC(=O)OC2CCCN(C)C2)cc1 (stereo not given)	-3	-8	-3	-5	6	·
O=[N+]([O-])c1cccc(-c2ccc(/C=N/NC(=S)Nc3ccccc3)o2)c1	-36	24	47*	0	6	48*
N#Cc1ccc(C(=O)N(Cc2ccccc2)c2ccccc2)cc1	11	29	19	-2	26	·
COc1ccccc1NC(=O)CN1CCN(CC(=O)Nc2ccc(C)c(F)c2)CC1	-15	9	18	2	14	·
NC(=O)CSc1nc2c(c(=O)n1-c1ccccc1)C1(CCCCC1)Cc1ccccc1-2	18	6	13	1	11	·
Cn1c(SCc2ccc(C#N)cc2)nnc1-c1cccc(Cl)c1	5	28	45*	2	47	28
c1cncc(-c2nnc(SCc3nc4ccccc4[nH]3)o2)c1	31	0	-6	-2	-1	·
CCOC(=O)c1ccc(NC(=S)N2CCN(CCO)CC2)cc1	7	-2	-3	-2	-2	·
COc1ccc(C(=O)Nc2ccc3c(c2)nc2n3CCSC2)cc1	·	11	51*	10	35	42*
CC1CCC(CN2C(Nc3ccccc3)=NC[C@@H]2Cc2ccccc2)CC1 (stereo not given in full)	17	17	17	6	9	·
Cc1c(N2C(=O)/C(=C/c3cccc4ccccc34)SC2=S)c(=O)n(-c2ccccc2)n1C	18	11	22	-4	19	·
Cc1ccccc1NCC(=O)N/N=C/c1c[nH]c2ccccc12	15	27	47*	-1	35	8
Cc1cccc(/C=N/n2c(C3CCCCC3)n[nH]c2=S)c1	-4	30	40*	-4	33	49*
CCOc1ccc(-c2nc3n(c(=O)c2C#N)CCS3)cc1	3	31	22	3	-15	·
